Results as given in ChEMBL document CHEMBL1201862, “PubChem BioAssay data set” (2004).
Screen size: about 57,000 sequences; about 2,500 (4.4%) were called active. Rule as the data show it: active = GI50 up to about 1.1 µM and inactive = higher. The list is a sample of the results. Potency and affinity values are given separately.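 Five compound concentrations were applied to cells in 96-well plates for 48 hours; endpoints were derived by simple linear interpolation of the resulting dose-response curve. GI50 marks 50% less growth.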

System: OVCAR-5
Experiment: NCI tumour cell line growth inhibition, 48 h

Point of comparison: “[Bis(aminomethyl)pentamethylenesilane]dichloropaltinum(II), CHEMBL2146202”, GI50 3.38 µM. Against it:
- mu-(1,7-nanodiamine-N,N')bis-(cis-aminedichloroplatimum (II)), CHEMBL2146215 — higher, > 100 µM
- CISPLATIN, CHEMBL11359 — within 1.5-fold, 4.51 µM
- [Bis(aminomethyl)ethylmethylsilane]tetrachloroplatinum(IV), CHEMBL2146192 — 1.9-fold higher, 6.49 µM
- [Bis(aminomethyl)pentamethylenesilane]tetrachloropaltinum(IV), CHEMBL2146204 — 1.9-fold higher, 6.27 µM
- cis-Bis[[(trimethylsilyl)methyl]amino]tetrachloroplatinum(IV), CHEMBL2146191 — 9-fold higher, 30.3 µM
- [Bis(aminomethyl)dimethylsilane]tetrachloroplatinum(IV), CHEMBL2146190 — 2.2-fold higher, 7.29 µM
- [Bis(aminomethyl)dimethylsilane]dichloroplatinum (II), CHEMBL2146201 — 9-fold higher, 30.5 µM
- [Bis(aminomethyl)tetramethylenesilane]dichloropaltinum(II), CHEMBL2146205 — 2.2-fold higher, 7.55 µM
- [Bis(aminomethyl)tetramethylenesilane]tetrachloropaltinum(IV), CHEMBL2146189 — within 1.5-fold, 4.22 µM
